A word on the inhibition: it is the drop in the measured response relative to a control, in per cent.

Molecules are shown by their SMILES. The campaign covered roughly 37,000 compounds. About 2,800 (7.6%) were called active. Another 1% or so got no clear call; they are omitted. No stated cut-off is given here; in the data, active means inhibition above about 80%; inconclusive means no clear call, values can overlap the other calls; inactive means below that. The list comes from a sample in which actives are over-represented; it also holds similar structures and randomly drawn compounds.

The test in a line: NOMO-1 AML cell viability reduction, primary screen, STK33 inhibitor project, CellTiter-Glo luminescence (AID 2330). The settings on record: NOMO-1 AML viability, 72 h, active compounds read high, concentration not given here. (In general: Cellular ATP, detected with luciferase, serves as a proxy for viable cell number.)
With `CCn1c(SCC(=O)Nc2sc3c(c2C#N)CCCC3)nnc1-c1ccccc1O`, the inhibition is -7.99% (inactive).
On to `CC1(C)C2CC[C@]3(C)C(C(=O)C=C4[C@@H]5C[C@@](C)(C(=O)O)CC[C@]5(C)CC[C@]43C)[C@@]2(C)CC[C@@H]1O` (stereo partly specified), for which the inhibition was 63.8% (inactive).
Regarding `C[C@@H]1CN([C@H](C)CO)C(=O)c2cc(NS(=O)(=O)c3cccs3)ccc2O[C@H]1CN(C)Cc1ccncc1`, the inhibition was -4.5% (inactive).
Under `COc1cc(NC(=O)COc2cc(C)c(Br)c(C)c2)c(OC)cc1Cl` stands 6.99% (inactive); under `COc1ccc(NC(=O)N(C)C[C@@H]2OCCCC[C@@H](C)Oc3ccc(NC(=O)NC4CCCCC4)cc3C(=O)N([C@H](C)CO)C[C@@H]2C)cc1`, -2.15% (inactive).
Under `O=C(CSc1nnc2ccc3ccccc3n12)Nc1ccc2c(c1)OCCO2` stands 12.1% (inactive); under `CC(C)NC(=O)N(C)C[C@@H]1Oc2ccc(NC(=O)C3CCCCC3)cc2CC(=O)N([C@H](C)CO)C[C@@H]1C`, 27.6% (inactive).
Take `COC(=O)COc1cccc(NC(=O)c2cc(OC)c(OC)c(OC)c2)c1`: the inhibition was 124% (active).
Turning to `COc1ccc(S(=O)(=O)Nc2ccc3c(c2)CC(=O)N([C@@H](C)CO)C[C@@H](C)[C@@H](CN(C)C(=O)Nc2c(C)noc2C)O3)cc1`, the inhibition was -6.01% (inactive).
Turning to `COc1ccc(S(=O)(=O)Nc2ccc3c(c2)CC(=O)N([C@H](C)CO)C[C@@H](C)[C@@H](CN(C)C(=O)Nc2cccc4ccccc24)O3)cc1`, the inhibition was -1.33% (inactive).
As to `Cc1noc(C)c1S(=O)(=O)Nc1ccc2c(c1)CC(=O)N([C@H](C)CO)C[C@@H](C)[C@@H](CN(C)Cc1ccc(C(=O)O)cc1)O2`, the inhibition was -16.8% (inactive).
As for `COc1ccc(NC(=O)N(C)C[C@@H]2OCCCC[C@@H](C)Oc3ccc(NS(=O)(=O)c4c(C)noc4C)cc3C(=O)N([C@H](C)CO)C[C@@H]2C)cc1`, the inhibition is 7.62% (inactive).
`Cc1noc(C)c1NC(=O)Nc1cccc2c1O[C@H](CN(C)C(=O)Nc1ccccc1)[C@@H](C)CN([C@H](C)CO)C2=O`: the inhibition is 30.8% (inactive).
The figure for `C[C@H]1CN([C@@H](C)CO)C(=O)Cc2cc(NC(=O)NC3CCCCC3)ccc2O[C@H]1CN(C)S(=O)(=O)c1ccccc1` is 0.581% (inactive); for `COc1cccc2cc(C(=O)Nc3sc4c(c3C(N)=O)CCCCC4)c(=O)oc12` it is 6.77% (inactive).
For `CC(C)c1ccc(OCC(O)Cn2cnc3ccccc32)cc1` (stereo unspecified), the inhibition is 52% (inactive).
With `C[C@@H]1CN([C@H](C)CO)C(=O)c2cccc(NS(=O)(=O)c3cn(C)cn3)c2O[C@H]1CN(C)Cc1ccc(C(=O)O)cc1`, the inhibition is -16.7% (inactive).
Under `COC(=O)CSc1nnc(-c2ccc(Cl)cc2)n1-c1ccc(Br)cc1` stands 95.1% (active); under `C[C@H]1CN([C@@H](C)CO)C(=O)c2cccc(NC(=O)CCCCCC(=O)Nc3ccccc3N)c2O[C@H]1CN(C)C(=O)Nc1ccccc1`, 10.1% (inactive); under `C[C@@H]1CN([C@@H](C)CO)C(=O)c2cccc(NC(=O)c3ccc(-c4nccs4)cc3)c2O[C@@H]1CN(C)Cc1ccncc1`, 35.3% (inactive).
Regarding `O=C(Cn1cnc([N+](=O)[O-])n1)Nc1c(Cl)cccc1Cl`, the inhibition was -1.21% (inactive).
`O=C(CSc1nnc(-c2ccccc2)c(-c2ccccc2)n1)Nc1ccccc1`: the inhibition was 1.52% (inactive).
Turning to `O=C(NCc1cccnc1)c1cnn2c(C(F)F)cc(-c3ccccc3)nc12`, the inhibition is 11% (inactive).
For the compound `C[C@H]1O[C@@H](O[C@H]2[C@@H](O)C[C@H](O[C@H]3[C@@H](O)C[C@H](O[C@H]4CC[C@]5(C)C6C[C@@H](O)[C@]7(C)[C@@H](C8=CC(=O)OC8)CC[C@]7(O)C6CC[C@@H]5C4)O[C@@H]3C)O[C@@H]2C)C[C@H](O)[C@@H]1O` (stereo partly specified), the inhibition was 112% (active).
For `O=C(CSc1ncnc2sc3c(c12)CCCC3)Nc1ccc(F)c(Cl)c1`, the inhibition is -1.63% (inactive).
For `C[C@H](CO)N1C[C@H](C)[C@@H](CN(C)S(C)(=O)=O)Oc2c(NC(=O)c3ccc(-c4nccs4)cc3)cccc2C1=O`, the inhibition is 3.98% (inactive).
`CC(C)NC(=O)Nc1cccc2c1O[C@H](CN(C)S(=O)(=O)c1ccccc1)[C@@H](C)CN([C@@H](C)CO)C2=O`: the inhibition was 6.74% (inactive).
The figure for `C[C@@H]1CN([C@H](C)CO)C(=O)c2cccc(NC(=O)c3nc4ccccc4s3)c2O[C@H]1CN(C)Cc1ccccc1` is 96.6% (active).
Consider `COc1ccc(CCn2c(C)nc(=O)c(-c3ccccc3)c2C)cc1OC`, for which the inhibition was 2.96% (inactive).
With `C[C@@H]1CN([C@H](C)CO)C(=O)Cc2cc(NC(=O)Nc3cccc4ccccc34)ccc2O[C@@H]1CN(C)Cc1ccc(C(=O)O)cc1`, the inhibition is 20.5% (inactive).
For the compound `COc1cc(/C=C/C(=O)O[C@@H]2O[C@H](CO[C@@H]3O[C@H](CO)[C@@H](O)[C@H](O)[C@H]3O)[C@@H](O)[C@H](O)[C@H]2OC(=O)/C=C/c2cc(OC)c(O)c(OC)c2)cc(OC)c1O`, the inhibition is 14.7% (inactive).
Regarding `Cc1cc(=O)oc2cc(OC(C)C(=O)Nc3ccc(Cl)c(C(F)(F)F)c3)ccc12` (stereo unspecified), the inhibition was 4.93% (inactive).
On to `COc1ccc2nc(SCC(=O)Nc3ccc(I)cc3)[nH]c2c1`, for which the inhibition was 6.89% (inactive).
As for `Cc1ccc2nc(-c3ccncc3)cc(C(=O)NCc3ccccn3)c2c1`, the inhibition is 53.9% (inactive).
On to `C[C@H](CO)N1C[C@H](C)[C@@H](CN(C)Cc2ccc3c(c2)OCO3)Oc2c(cccc2N(C)C)C1=O`, for which the inhibition was 21.9% (inactive).
Under `C[C@@H]1CN([C@@H](C)CO)C(=O)c2cccc(NC(=O)c3ccncc3)c2O[C@H]1CN(C)S(=O)(=O)c1ccc(F)cc1` stands 19.5% (inactive); under `C[C@@H]1CN([C@@H](C)CO)C(=O)c2cccc(NC(=O)c3nc4ccccc4s3)c2O[C@@H]1CN(C)Cc1ccc(Cl)c(Cl)c1`, 87.1% (active); under `C[C@H]1CN([C@@H](C)CO)C(=O)c2cccc(NC(=O)C3CCCCC3)c2O[C@H]1CN(C)Cc1ccc(C(F)(F)F)cc1`, 45.9% (inactive).
Take `CCC(Oc1cccc(NC(=O)c2ccccc2[N+](=O)[O-])c1)C(=O)c1ccccc1` (stereo unspecified): the inhibition was 2.87% (inactive).
The figure for `C[C@H](CO)N1C[C@H](C)[C@H](CN(C)CC2CCCCC2)Oc2ccc(NC(=O)CCCCCC(=O)Nc3ccccc3N)cc2CC1=O` is 141% (active); for `COc1ccc(CN(C)C[C@@H]2Oc3ccc(NC(=O)Nc4ccc(OC)cc4)cc3CC(=O)N([C@H](C)CO)C[C@H]2C)cc1` it is 22% (inactive).

Values taken from PubChem BioAssay AID2330 (Broad Institute, 2010).
